Experimental findings from PubChem BioAssay (NCI) are described below.

Compounds without any hit were thinned out: in the full panel of roughly 83,000, 20% have a hit.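 Values shown are percent growth following 48 h exposure of cells in 96-well plates to a single concentration of compound; below 10 was considered active.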 Unmarked numbers belong to inactive results. Activity calls are given as the source filed them.

The assay deals with HL-60(TB) leukemia. Briefly: NCI-60 one-dose screen, 48 h (100 = growth as untreated, 0 = no growth, -100 = all killed). The following applies: 10 µM unless noted.
As to `CCCCCCCCCCCCCCCCCC1=NCCN1CS(=O)(=O)O`, the growth was 24.2%.
Under `NS(=O)(=O)c1ccc(-n2ncc3c(SCc4ccccc4)ncnc32)cc1` stands 88.1%; under `N#C/C(=C\c1ccc(Br)cc1)n1nnc2cc(F)c(F)cc21`, -16.2% (active).
Under `O=C(O)C(c1ccccc1)C(O)c1ccccc1` (centres undefined) stands 97.8%; under `N#Cc1c(Nc2ccccc2)nc2n(c1=O)-c1ccccc1Sc1ccccc1-2`, 79.6%.
Then `CC1(C)S[C@@H]2[C@H](NC(=O)[C@H](C(=O)O)c3cccs3)C(=O)N2[C@H]1C(=O)O`, with 106%.
In the case of `CCOC(=O)CN1CCC(C(=O)OCC)CC1`, the growth is 116%.
Under `CCN(CC)CCOC(=O)Nc1ccccc1Cl` stands 102%.
Then `CCOC(=O)Cc1cc(Br)c(OCc2ccccc2)c(Br)c1`, with 71.7%; and `COc1cc(/C=C/C(=O)c2ccc(NC(=O)CSc3nnc(-c4cc(OC)c(OC)c(OC)c4)n3-c3ccccc3)cc2)cc(OC)c1OC`, with 6.87% (active); and `CN1CCN(Cc2ccc(NC(=O)c3[nH]ncc3Nc3cc(OC4CCCC4)ncn3)cc2)CC1`, with -12.7% (active).
Then `O=C(c1ccc(Nc2nccc(NCCCCNc3ccnc4cc(Cl)ccc34)n2)cc1)N1CCCCC1`, with -22.3% (active); and `N=S(c1ccccc1[N+](=O)[O-])c1ccccc1[N+](=O)[O-]`, with 10.1%.
For the molecule `COc1ccc(C=Nc2c(C(=O)Nc3cccc(Cl)c3C)sc3nc(C)c(C(=O)/C=C/c4ccc(OC)cc4)cc23)cc1`, the growth was 9.38% (active).
Under `COc1cccc(N=CNc2cccc(OC)c2)c1` stands 96.7%; under `COc1cc(C(=O)c2cc(C)c3[nH]c4ccc(O)cc4c3c2C)cc(OC)c1OC`, -13.7% (active).
Then `COc1cc(/C=N/NC(=O)c2ccc(C(F)(F)F)nc2Nc2cc(Cl)ccc2C)cc(OC)c1OC`, with 107%; and `Nc1c(Cl)cc([N+](=O)[O-])cc1Br`, with 101%; and `CNc1ccccc1C(=O)N/N=C/C=C/c1ccccc1`, with -32.6% (active).
As for `COc1cc(/C=C2\SC(=S)N(/C=C/c3nc4ccccc4[nH]c3=O)C2=O)cc(OC)c1OC`, the growth is 70%.
Under `CNC(=O)c1ccccc1Nc1nc(Nc2cc(OC)c(OC)c(OC)c2)ncc1Br` stands 19%.
Under `Cc1nn(CCO)c(C)c1N=[N+]([O-])c1c(C)nn(CCO)c1C` stands -45.8% (active); under `O=C(O)c1cn(C2CC2)c2cc(N3CCN(C(=O)C[n+]4cccc5ccccc54)CC3)c(F)cc2c1=O`, 99.1%.
Then `Clc1ccc(-c2c3ccc(=[N+]4CCCCC4)cc-3oc3cc(N4CCCCC4)ccc23)cc1`, with -42.3% (active).
